# GPR151 ag: activators of human GPR151, primary screen, cell-based, PathHunter beta-arrestin, luminescence. PathHunter beta-arrestin GPR151 cells. activation, % at 11.2 µM. 1% of 650,000 active. AID 1508602, 2020; in the data active = activation above about 4.9%;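 note: 0% = median of compound wells and 100% = cells with positive control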
# FBW7 activator: FBW7 E3 ligase activators, primary screen, biochemical, AlphaScreen, human. normalized activity (activation), % at 26.1 µM. AlphaScreen FBW7–phospho-cyclin E peptide binding, activator screen. 0.13% of 650,000 active. AID 1259310, 2017; in the data active = normalized activity above about 1.9%;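 note: purified mutant Fbw7 with reduced substrate affinity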
# TEAD-YAP block: TEAD-YAP interaction inhibition, primary screen, TEAD-YAP interaction inhibitor project, luminescence, HEK-TIYL cells; inhibition, % at 9.12 µM; TEAD-Gal4/YAP UAS-luciferase luminescence; AID 1259422, 2018; 1.4% of 640,000 active; in the data active = inhibition above about 32%;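 note: 0% = median of test compound wells and 100% = reference inhibitor wells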
# MITF primary: MITF inhibitors, primary screen, biochemical, AlphaScreen, human. Microphthalmia-associated transcription factor (Homo sapiens), O75030. AlphaScreen MITF homodimerization, bead proximity signal. inhibition, % at 2.6 µM. 0.91% of 650,000 active. AID 1259374, 2018; in the data active = inhibition above about 50%;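 note: 0% = vehicle wells with protein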
# MITF inh conf: MITF inhibitors, retest of hits, confirmation, biochemical, AlphaScreen, triplicate; AlphaScreen MITF homodimerization, biotin/His-MITF beads; 16% of 4,700 active; inhibition, % at 2.6 µM; shares compounds with MITF primary;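 active = inhibition above a cutoff derived from the DMSO control wells, cut at about 28% in these data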;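 note: 0% = MITF dimer wells with DMSO only; inhibitors lower the bead chemiluminescence by keeping MITF from dimerizing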
# AlphaScreen DR: AlphaScreen optical interference compounds, dose response, counter-screen, biochemical, HTS | shares compounds with MITF primary | AlphaScreen optical interference counterscreen, cell-free | IC50, µM | 6% of 480 active | AID 1259373, 2018; call rule not given here
# AlphaScreen intf2: AlphaScreen optical interference compounds, counter-screen for MITF inhibitor project, biochemical, triplicate | shares compounds with MITF primary | LysRS AlphaScreen counterscreen, signal interference | inhibition, % at 2.6 µM | 7.6% of 4,700 active;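 active = inhibition above a cutoff derived from the DMSO control wells, cut at about 30% in these data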
# * = called active by the depositor; nt = no result shown. An excerpt weighted towards active compounds, which were near 3.5% of everything screened.
SMILES,GPR151 ag,FBW7 activator,TEAD-YAP block,MITF primary,MITF inh conf,AlphaScreen intf2,others
CN(C)CCN(C)Cc1ccccc1F,0.6,-0.2,-1.6,52.6*,-2.2,-2.4,
CCOC(=O)c1cnc2ccc(OC)cc2c1Nc1ccccc1C,-0.1,0.0,-4.5,2.9,nt,nt,
COc1cc(OC)c(OC)cc1CN1CCN(Cc2ccncc2)CC1,-1.4,-0.2,4.7,79.7*,1.4,11.2,
CC1CCN(C(=O)Oc2ccccc2)CC1,1.4,0.0,0.5,2.2,nt,nt,
C=CCOc1cccc(C(Nc2cc(C)ccn2)c2ccc3ccc(C)nc3c2O)c1 (stereo not given),-1.3,-0.1,16.9,-60.0,nt,nt,
O=C1c2cccc3cccc(c23)C(=O)N1/N=C/c1cccc([N+](=O)[O-])c1,-0.9,0.8,-6.7,0.4,nt,nt,
CCc1ccc(NC(=O)C2CC=CCC2C(=O)O)cc1 (stereo not given),-0.1,0.8,6.0,83.3*,7.0,8.1,
CCCN1C(=O)c2ccc(C(=O)Nc3ccc(O)cc3C)cc2C1=O,-1.7,0.1,5.5,3.9,nt,nt,
O=C(COc1ccccc1F)N1CCCCC1,2.3,-0.3,-25.2,9.8,nt,nt,
Cc1cc(OCC(=O)Nc2nnn(C)n2)ccc1Cl,-0.1,0.1,-1.1,3.4,nt,nt,
CC1(C)CC(=O)C=C(NCCN2CCN(C(=O)Nc3ccc(Cl)c(Cl)c3)CC2)C1,1.8,0.0,0.3,73.5*,8.7,10.1,
O=C(NCC1CCCO1)c1ccc2c(=O)n(Cc3cccc(Br)c3)c(=S)[nH]c2c1 (stereo not given),0.9,0.3,-2.1,57.9*,1.4,-0.9,
COc1nccnc1NS(=O)(=O)c1ccc(NC(=O)c2ccc([N+](=O)[O-])c(C)c2)cc1,-1.5,-0.2,1.8,59.2*,34.3*,-2.9,AlphaScreen DR=>6.48
CCN1CCN(CCCOc2ccc(CCC(C)=O)cc2)CC1,2.2,-0.1,-0.9,56.3*,13.1,16.4,
O=C(c1ccc(F)cc1)N1CCN(Cc2cccc(F)c2)CC1,1.1,0.0,4.1,58.3*,4.1,4.3,
O=C(Nc1ccccc1-c1ccccc1)C1CCCN1C(=O)Nc1ccccc1 (stereo not given),0.6,0.1,6.5,79.0*,11.6,16.4,
Cc1cccc(OCC(=O)Nc2cc(C)c(C)cc2O)c1,-0.5,-0.1,-2.5,98.0*,-12.4,3.2,
COc1ccc(O)c(C=Nc2ccc(Cl)cc2)c1,3.9,0.4,-6.2,51.1*,-3.8,-3.0,
COc1ccccc1N1C(=O)c2cccc3c(N(C)CCO)ccc(c23)C1=O,-1.0,0.1,1.6,74.0*,-0.6,0.5,
CCOC(=O)N1CCN(Cc2cn3ccccc3n2)CC1,0.7,-0.1,2.9,60.9*,-2.7,-1.9,
O=C1CCC(N2CCN(c3ncnc4ccccc34)CC2)CCN1Cc1cccc(Cl)c1 (stereo not given),1.8,-0.1,-17.2,-12.4,nt,nt,
O=C1CCCN1CCCNc1nc(-c2csc3ccccc23)nc2c1ncn2-c1ccsc1,0.9,0.3,12.4,8.2,nt,nt,
CN(C)C(=O)CN1CCC(O)(c2cccnc2)CC1,1.0,0.0,-2.2,-0.5,nt,nt,
COc1cc(Br)c(Nc2nc(-c3c(C)nc4sccn34)cs2)c(Br)c1,-0.5,0.0,7.6,-14.7,nt,nt,
COc1cccc2cc(C(=O)Nc3ccccc3)c(=Nc3ccc(F)cc3)oc12,-0.5,-0.2,-40.2,-0.2,nt,nt,
O=C(Nc1ccc2c(c1)OCO2)c1cnc(NCCN2CCOCC2)s1,-1.9,-0.1,-9.2,51.6*,1.6,9.7,
CCc1nc2ccccc2c(NC(=O)CN2CCCC2)c1C,1.3,0.2,8.1,64.8*,-13.9,-2.8,
O=C(c1cccnc1)N1CCN(Cc2ccncc2)CC1,-2.1,0.4,14.2,85.7*,7.0,15.3,
CCCCSC1=C(C#N)C(c2cccc([N+](=O)[O-])c2)C(C(C)=O)=C(C)N1 (stereo not given),1.2,-0.1,-5.6,63.2*,-8.8,2.5,

# Source: PubChem BioAssay
